Shown are actives, neighbours in structure and some others; about 4.9% of the full set was active somewhere.
SKKanGAS inh: blocks kanamycin growth of S. pyogenes SKKanGAS strain | BacTiter-Glo, 6 h | inhibition, % at 7.5 µM | AID 1662 | 300,000 tested, 1.3% active;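 active = mean replicate score, as percent of positive control median, at least 50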;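 also: strain carries kanamycin resistance gene driven by streptokinase promoter and grows in 40 µg/ml kanamycin; loss of luminescence reflects streptokinase promoter inhibition or plain growth inhibition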
tim10-1 inh: growth inhibitors of tim10-1 mutant yeast | 330,000 tested, 2.2% active | S. cerevisiae tim10-1 ts strain growth, BacTiter-Glo, 24 h | inhibition, % at 20 µM;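 active = inhibition of at least 40%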;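 also: mutant grown at 25 °C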
NALP1 inh: blocks the NALP1 inflammasome reconstituted in yeast; S. cerevisiae NALP1/ASC/caspase-1 growth, X-gal OD620, 72 h; inhibition, % at 10 µM; 280,000 tested, 0.61% active; AID 2071; in the data active = inhibition mostly above about 24%, no sharp cut-off; inactive = mostly below about 32%
NALP3 yeast inh: NALP3 inhibition in yeast | 330,000 tested, 0.39% active | Yeast reconstituted NLRP3/ASC/caspase-1, beta-gal luminescence, 24 h | inhibition, % at 10 µM;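 active = inhibition of 50% or more; inactive = inhibition below 50%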
tim23-1 inh: inhibits growth of tim23-1 mutant yeast; AID 463212; inhibition, % at 20 µM; 330,000 tested, 1.3% active; S. cerevisiae tim23-1 growth, BacTiter-Glo luminescence, 24 h;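 active = growth inhibition of the mutant yeast at or above 50%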;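 also: temperature-sensitive mutant grown at 25 °C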
TIM10 inh: TIM10 yeast growth inhibition. 330,000 tested, 1.4% active. inhibition, % at 10 µM. S. cerevisiae TIM10 strain growth, BacTiter-Glo luminescence, 24 h. AID 463195;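 active = inhibition of 40% or more at the single tested concentration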;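 also: wild-type TIM10 isogenic control strain grown at permissive 25 °C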
tim10-1 conf: confirmation of tim10-1 mutant yeast growth inhibitors; 7,400 tested, 56% active; S. cerevisiae tim10-1 ts strain growth, BacTiter-Glo, 24 h; shares compounds with tim10-1 inh; inhibition, % at 20 µM;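 active = inhibition of yeast growth at or above a set limit in either of two repeat tests at 20 µM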;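 also: tim10-1 mutant grown at permissive 25 °C to find synthetic lethal compounds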
TIM10 conf: TIM10 yeast growth inhibition, confirmed. shares compounds with TIM10 inh. S. cerevisiae tim10 strain growth, BacTiter-Glo luminescence, 24 h. AID 463215. 4,600 tested, 63% active. inhibition, % at 10 µM;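 active = inhibition of yeast growth at or above a set limit in either of two replicates at 10 µM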; also: this counterscreen used the strain with wild-type TIM10
Each line names hits and unclear results; the compound was inactive in the other large screens (follow-up assays come after a bar, where shown).

O=C1NC[C@H](c2ccccc2)OC(=O)[C@H](Cc2ccc(F)cc2)C/C=C\C[C@H]1CC(=O)N(CCO)Cc1ccccc1	none (no result: SKKanGAS inh, NALP1 inh)
Cc1noc(C)c1C(=O)Nc1nc(C23CC4CC(CC(C4)C2)C3)cs1	tim10-1 inh 52.4, TIM10 inh 48.2 | tim10-1 conf 37.8 | TIM10 conf 39.0
Nc1ccccc1Nc1cc(-c2cccc(Cl)c2)nn1-c1ccccc1	tim10-1 inh 40 | tim10-1 conf 34
O=C(Nc1nc(-c2ccc3c(c2)OCO3)cs1)C1COc2ccccc2O1 (stereo not given)	none (no result: NALP1 inh)
COc1cc(/C=C2/N=C(C3CCCCC3)OC2=O)cc(OC)c1OC	tim10-1 inh 43.2, TIM10 inh 43.7 | tim10-1 conf 33.2 | TIM10 conf inactive
O=C(Cc1c(O)c2ccccc2oc1=O)c1ccc(C(F)(F)F)cc1	none
O=C(COC(=O)c1ccc([N+](=O)[O-])s1)NCCc1ccccc1	tim10-1 inh 50.4, TIM10 inh 46.3 (no result: SKKanGAS inh, NALP1 inh) | tim10-1 conf 47.0 | TIM10 conf 57.2
O=C(Oc1cccnc1)c1ccccc1[N+](=O)[O-]	tim10-1 inh 52.3, TIM10 inh 50.1 | tim10-1 conf 32.6 | TIM10 conf 32.7
O=C(O)c1ccc(Nc2ncnc3scc(-c4ccccc4)c23)cc1	none
COc1cc(-c2nc(C(=O)NCC3CCCO3)cc3c2[nH]c2ccccc23)cc(OC)c1OC (stereo not given)	tim10-1 inh 42 | tim10-1 conf inactive
Fc1ccc(N2CCN(c3nc(CN4CCOCC4)nc4scc(-c5ccccc5)c34)CC2)cc1	tim10-1 inh 54.8, TIM10 inh 40.5 | tim10-1 conf 33.8 | TIM10 conf 33.9
Cc1cc(NC(=O)c2cc(-c3ccc(OC(C)C)cc3)nc3ccccc23)no1	none
COc1cccc(C(=O)O/N=C(\N)c2ccncc2)c1	none (no result: SKKanGAS inh)
Cc1c(Cl)cccc1NC(=O)N1CCCN(c2nc(-c3ccccc3)ns2)CC1	none
O=C1CC(c2ccc(O)cc2)Oc2cc(O)cc(O)c21 (stereo not given)	none
CCOC(=O)[C@@H]1[C@H]2COc3ccccc3[C@@H]2N2C(=O)N(c3ccccc3)C(=O)[C@]12C	none
Cc1ccc(/C=N/N=C/c2ccc(C)cc2)cc1	none
Cc1ccc(C2Oc3ccccc3C3=C2C(c2cccs2)n2ncnc2N3)cc1 (stereo not given)	SKKanGAS inh 99.8, tim10-1 inh 41.5, TIM10 inh 45.3 | tim10-1 conf inactive | TIM10 conf inactive
CC1CCN(S(=O)(=O)c2ccc(C(=O)N3CCCC(C(F)(F)F)C3)cc2)CC1 (stereo not given)	none (no result: NALP1 inh)
CC(C)OC(=O)c1cccnc1SCC(=O)N(C)c1ccccc1	none
O=C1CC(Sc2nnc(-c3ccccc3)o2)C(=O)N1c1ccccc1 (stereo not given)	tim10-1 inh 51 | tim10-1 conf 51
O=C(OCC(=O)N1CCc2ccccc2C1)c1cccs1	none
CCc1cc(Cn2nc(-c3ccccc3)cc2C(=O)NCC2CC2)on1	none (no result: NALP1 inh)
Cc1ccc(O)c(-c2cc(-c3cccc(F)c3)n[nH]2)c1	tim10-1 inh 53.2, TIM10 inh 43.0 | tim10-1 conf 34.1 | TIM10 conf inactive
CC1(C)CC(NC(=O)c2cc(COc3cccc(C(F)(F)F)c3)on2)CCO1 (stereo not given)	tim10-1 inh 48 | tim10-1 conf inactive
CCCOc1ccc(N2C(=O)CC(N3CCC(O)(c4cccc(C(F)(F)F)c4)CC3)C2=O)cc1 (stereo not given)	tim10-1 inh 56.0 | tim10-1 conf 47.0
COc1ccc(/C=C/C(=O)c2ccc3c(c2)OCCO3)cc1[N+](=O)[O-]	tim10-1 inh 43.1, TIM10 inh 43.5 | tim10-1 conf inactive | TIM10 conf 40.2
N#Cc1c(-c2ccc(F)cc2)noc1N	none
Cc1ccc(/C(N)=N/OC(=O)c2ccc3c(c2)OCO3)cc1	tim10-1 inh 55.8, TIM10 inh 63.1 | tim10-1 conf 51.5 | TIM10 conf inactive

Compound activity as filed in PubChem.
